Source: PubChem
In the library only some 19% were active in any assay of this set; here they are far more common.
KB-3-1 tox = KB-3-1 parental cell cytotoxicity; KB-3-1 viability, CellTiter-Glo ATP luminescence, 72 h; Potency, µM (doses to about 46.1 µM), usual class: cytotoxic; 400,000 tested, 1.4% active; AID 1347075; note: nearly all actives have a fitted effect of over 60% in size
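Cytotoxicity in the drug-sensitive parental line KB-3-1 was scored as loss of CellTiter-Glo luminescence following 72 h incubation with compound. Values come from curve fitting of normalized concentration-response data.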
DT40 TDP1 CPT = growth inhibition of DT40 Tdp1-/-;hTDP1 cells with camptothecin (screen for TDP1 inhibitors); 420,000 tested, 12% active; Potency, µM (titrated, usually from 46.2 µM), inactives show at the highest dose activity change, negative = growth inhibition, actives largely listed as inhibitors; chicken DT40 Tdp1-/-;hTDP1 cells + 20 nM CPT, ATP luminescence, 48 h; note: nearly all actives have a fitted effect of over 55% in size
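Chicken DT40 Tdp1-/- cells complemented with human TDP1, 400 cells/well, exposed to compounds plus 20 nM camptothecin for at least 48 h at 37 C; viability read as ATP content by CellTiter-Glo luminescence.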
KB-V1 cytotox = kills drug-selected multidrug resistant KB-V1 cells | KB-V1 MDR cells viability, CellTiter-Glo, 72 h | Potency, µM (top dose mostly 46.1 µM), hits mostly cytotoxic | 400,000 tested, 3.4% active | AID 1347076; note: nearly all actives have a fitted effect of over 60% in size
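KB-V1 MDR subline cells in DMEM (phenol-red free, 10% FBS) exposed to compounds in qHTS concentration series for 72 h at 37 degrees C. Viability read by CellTiter-Glo luminescence; concentration-effect curves fitted after normalization and correction.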
HT1080NT lethal = kills 2HG-producing HT-1080-NT fibrosarcoma cells; HT-1080-NT fibrosarcoma viability, CellTiter-Glo ATP luminescence, 48 h; AID 686970; 360,000 tested, 1.6% active; Potency, µM (highest dose often 46.1 µM), without a hit: at the highest dose activity, negative = less viability, usual class: cytotoxic;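 note: NT is the 2HG producing partner of a matched IDH1 knockdown line; 0% = DMSO-treated cells and -100% = media-only wells without cells; nearly all actives have a fitted effect of over 55% in size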
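Compounds were tested in concentration-response format on HT-1080-NT cells for 48 hours at 37 degrees C. Cell viability came from CellTiter-Glo luminescence; curves were classified by r2, response magnitude and activity.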
TDP1 cell noCPT = qHTS for Inhibitors of human tyrosyl-DNA phosphodiesterase 1 (TDP1): qHTS in cells in absence of CPT; DT40 Tdp1-/- hTDP1 cells, no CPT, ATP luminescence, 48 h; Potency, µM (titrated, usually from 46.2 µM), inactives show at the highest dose activity change, negative = growth inhibition, actives largely listed as inhibitors; 420,000 tested, 15% active; note: nearly all actives have a fitted effect of over 55% in size
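Chicken DT40 Tdp1-/- cells stably complemented with human TDP1 were seeded at 400 cells/well with DMSO in place of 20 nM camptothecin. After compound pinning, cells grew at least 48 hr at 37 °C; viability read by CellTiter-Glo luminescence.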
HT1080 IDH1KD tx = HT-1080 IDH1 knockdown cell toxicity (counter line). Potency, µM (top dose mostly 46.1 µM), inactives show at the highest dose activity, negative = toxicity, usual class: cytotoxic. HT-1080 IDH1 knockdown viability, ATP luminescence, 48 h. 360,000 tested, 2% active. AID 686971;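 note: 0% = DMSO wells and -100% = cell-free medium wells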
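Using the IDH1-knockdown HT-1080 line run in the same batch and compound series as the NT line, viability after 48 h at 37 °C was determined by CellTiter-Glo luminescence and expressed as % activity.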
Active calls of the source: *; i = inactive; u = inconclusive; x = not tested or not shown; [ ] = remark or other dose. Calls come from the whole dose curve; as a rule, active = well fitted curve in the direction sought with a large enough effect; inconclusive = small, poorly fitted or top-dose-only effect, or another doubt; inactive = no such curve, though single readings can be large; an effect the other way counts as inactive or inconclusive. Unless noted, % is set by controls: 0 for no effect and ±100 for the full control effect; potency is the fitted concentration of half-maximal effect.

SMILES	KB-3-1 tox	DT40 TDP1 CPT	KB-V1 cytotox	HT1080NT lethal	TDP1 cell noCPT	HT1080 IDH1KD tx
Cc1ccc(F)c(C(=O)N2CCCC(C)(C(=O)NS(=O)(=O)C3CC3)C2)c1F (configuration not stated)	i	6.5µM*	i	u	5.8µM*	2%
Cc1cccc(N2C(=O)N3[C@H]4c5ccccc5OC[C@@H]4[C@@H](c4ccccc4)[C@@]3(C)C2=O)c1	i	-23%	i	0%	u	1%
Cc1ccccc1OC(=O)CSc1nnc(-c2ccc3c(c2)OCO3)o1	i	-2%	i	x	-20%	x
COCc1nnc(NC(=O)c2cc(OC)c(OC)c(OC)c2)s1	i	2%	i	x	-7%	x
COc1ccc(C(C(=O)NC2CCCCC2)N(Cc2ccco2)C(=O)c2snc(C(N)=O)c2N)cc1 (configuration not stated)	u	u	16µM*	-3%	u	-1%
OC(c1ccccc1)(c1nc(-c2ccc(F)c(Cl)c2)cs1)C(F)(F)F (configuration not stated)	i	u	i	u	16µM*	18µM*
COc1cc(/C=N/NC(=O)c2ccoc2C)cc(OC)c1O	i	0%	u	12%	9%	4%
COc1cccc(-c2nc(CS(=O)(=O)CC(=O)Nc3cc(OC)ccc3OC)c(C)o2)c1	i	u	i	2%	5.8µM*	0%
O=C(Nc1cc(-c2nc3ccccc3o2)ccc1Cl)c1ccc(Br)o1	x	-27%	x	x	-13%	x
COC(=O)c1ccc(OC(=O)CS(=O)c2ccccc2[N+](=O)[O-])cc1 (configuration not stated)	i	u	i	-3%	26µM*	-4%
CN(C)S(=O)(=O)N1CCC(Oc2cccc(C(=O)NC3CCCCCC3)c2)CC1	i	18µM*	1.3µM*	u	15µM*	-15%
O=C(Nc1ccc(Br)cn1)c1cccc2c1-c1ccccc1C2=O	u	4.1µM*	u	-4%	3.3µM*	-1%
Cc1ccc(C)n1-c1c(C(=O)NCCCN2CCN(c3ccc(F)cc3)CC2)sc2ncccc12	i	21µM*	i	x	u	x
CC1CCN(S(=O)(=O)c2ccc3c(c2)oc(=O)n3CC(=O)O)CC1	x	-5%	x	x	-9%	x
Cc1ccc(-c2cc(C(=O)N(C)CC(=O)Nc3ccccc3Br)c3ccccc3n2)o1	i	16µM*	i	-3%	u	0%
O=C(O)c1cc(O)c2c(c1)[C@H]([C@H]1c3cc(C(=O)O)cc(O)c3C(=O)c3c(O[C@@H]4O[C@H](CO)[C@@H](O)[C@H](O)[C@H]4O)cccc31)c1cccc(O[C@@H]3O[C@H](CO)[C@@H](O)[C@H](O)[C@H]3O)c1C2=O	x	-21%	x	x	-11%	x
CC(C)=CCC/C(C)=C/CNC(=O)CC1C[C@H](C(=O)N2CCCCC2)[C@@]2(C)c3[nH]c4ccccc4c3CCN2C1=O (some centres not stated)	i	21µM*	i	-2%	13µM*	3%
CCOC(=O)c1[nH]c2c(c1Cc1ccccc1OC)C(=O)CC(c1ccccc1)C2 (configuration not stated)	i	u	i	x	u	x
Cc1ccccc1-c1noc(-c2ccc(N3CCN(c4ccccc4)CC3)c([N+](=O)[O-])c2)n1	i	u	i	x	u	x
COc1ccc(C(=O)NCC2CCCO2)cc1 (configuration not stated)	i	-3%	i	-6%	1%	0%
COc1ccc(CNC(=O)Cn2c(=O)c3cccn3c3cccnc32)cc1	x	-5%	x	x	-27%	x
Cc1cccc(N2CCN(C(c3ccncc3)c3nnnn3C(C)(C)C)CC2)c1C (configuration not stated)	i	-6%	i	-1%	18µM*	-3%
CC(C)C(N)c1csc(Nc2ccc(C(=O)N(C)Cc3ccccc3)cn2)n1 (configuration not stated)	i	u	i	15µM*	u	15µM*
O=C(NNc1cc(Cl)cc(Cl)c1)c1cccs1	i	u	i	u	18µM*	u
CN1C(=O)C(CC(=O)O)S/C1=N\N=C\c1ccc(O)cc1O (configuration not stated)	i	-15%	i	10%	10%	4%
SMILES	KB-3-1 tox	DT40 TDP1 CPT	KB-V1 cytotox	HT1080NT lethal	TDP1 cell noCPT	HT1080 IDH1KD tx
NCCCCCc1nnc(SC/C=C/c2ccccc2)o1	i	18µM*	i	-9%	23µM*	-12%
CCCNC(=O)Cn1cnc2sc(C(=O)N3CCCC(C(=O)OCC)C3)c(C)c2c1=O (configuration not stated)	i	7%	i	4%	-9%	0%[9.24 µM]
CC(CCC(=O)O)C1CC[C@H]2C3CCC4CC(=O)CCC4(C)[C@H]3CC(=O)C12C (some centres not stated)	i	-2%	i	-1%	6%	6%
O=C(Nc1ccc2c(c1)OCCO2)c1cccc(S(=O)(=O)N2CCCCC2)c1	i	-28%	16µM*	-3%	-13%	-11%
CC(C)CC(N)c1csc(Nc2ccc(C(=O)NCCCO)cn2)n1 (configuration not stated)	i	u	i	0%	u	2%
CN(CC(=O)Nc1ccc(F)cc1)C(=O)c1ccccc1Sc1ccccc1C#N	i	u	u	-1%	u	-15%
CCN1CCCC1CNC(=O)Cn1cc(C)c(=O)[nH]c1=O (configuration not stated)	i	-1%	i	-2%	-1%	1%
C/C=C/C=C\C(=O)Nc1cccc(C2=NOC3(C2)C[C@@H](C(N)=O)N(C(=O)c2cc([N+](=O)[O-])cc([N+](=O)[O-])c2C)C3)c1 (some centres not stated)	i	16µM*	i	1%	u	-3%
O=C(CN1CCN(S(=O)(=O)c2ccccc2F)CC1)Nc1ccccc1C(=O)c1ccccc1	u	u	u	u	29µM*	-4%
CCOc1ccc(-c2cc3nc(C4CCN(C(=O)OC(C)(C)C)CC4)c(C(=O)Nc4ccc(C)cc4Cl)cn3n2)cc1	i	u	i	x	u	x
CC(C)(C)C1CCC2(CC1)NC(=S)N(c1ccccc1)N2 (configuration not stated)	u	u	i	u	u	5.8µM*
Cc1ccc(C(CC(=O)N2CCCC2)c2ccccc2)c(O)c1 (configuration not stated)	i	3%	i	16%	6%	10%
O=[N+]([O-])c1nc2ccccc2[nH]1	u	-8%	18µM*	22%	-28%	9%
CCOC(=O)c1ccc(NC(=O)c2nc[nH]c2C(=O)N2CCc3ccccc3C2)cc1	i	12µM*	i	5%	13µM*	2%
COc1cccc(CNC(=O)COCc2cc(-c3ccc4c(c3)OCO4)on2)c1	i	u	i	x	u	x
CCCN(CCC)CCCNC(=O)c1ccc(CS(=O)(=O)c2c(Cl)cccc2Cl)o1	i	-16%	i	0%	6%	-10%
